Most compounds without a hit are left out; they make up all but 3.1% or so of the library.
PP5 primary = PP5 phosphatase inhibitors, primary screen, biochemical, fluorescence; Serine/threonine-protein phosphatase 5 (Homo sapiens), P53041; purified PP5c, OMFP substrate fluorescence; inhibition, % at 6.7 µM; 0.18% of 320,000 active; AID 1987, 2009;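 active = inhibition above the campaign's mean inhibition across all tested compounds plus 3 SD, cut at about 9.5% in these data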;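 note: 0% = DMSO only and 100% = 100 µM cantharidin control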
PP1 counter = PP1-alpha phosphatase inhibitors, primary screen, counter-screen for PP5 inhibitor project, biochemical, fluorescence, OMFP substrate, single point; Serine/threonine-protein phosphatase PP1-alpha catalytic subunit (Homo sapiens), P62136; purified PP1alpha; inhibition, % at 6.7 µM; 0.9% of 320,000 active;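 active = inhibition above the mean inhibition of all tested compounds plus 3 SD, computed separately for each screening campaign, cut at about 15% in these data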
Target sequence (P62136 whole entry, looked up): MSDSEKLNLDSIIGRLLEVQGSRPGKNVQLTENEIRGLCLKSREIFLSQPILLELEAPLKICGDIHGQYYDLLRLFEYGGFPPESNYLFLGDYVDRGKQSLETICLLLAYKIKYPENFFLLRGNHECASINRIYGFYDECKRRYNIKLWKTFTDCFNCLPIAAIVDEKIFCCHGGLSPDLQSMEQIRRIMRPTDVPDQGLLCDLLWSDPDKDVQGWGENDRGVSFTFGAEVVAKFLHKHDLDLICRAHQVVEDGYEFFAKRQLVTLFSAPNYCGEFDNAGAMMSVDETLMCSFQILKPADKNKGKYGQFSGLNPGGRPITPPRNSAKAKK
Beta cell apopt = inhibitors of cytokine-induced beta cell apoptosis, primary screen, luminescence; INS-1E cytokine-induced death, ATP luminescence, 48 h; percent of positive-control rescue, neutral wells zero; protection from apoptosis, % (concentration not given with the values); 0.8% of 300,000 active; AID 435005, 2010;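 active = Every replicate reaches about 75%, or at least half do and their mean reaches it too, limit read from the data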;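 note: 0% = cytokine-treated negative control wells and 100% = positive control rescue; higher means more ATP so stronger rescue from cytokine killing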
SKKanGAS inh = S. pyogenes SKKanGAS growth inhibitors in kanamycin, primary screen, streptokinase expression inhibitor project, SKKanGAS strain, BacTiter-Glo luminescence; inhibition, % at 7.5 µM; 1.3% of 300,000 active; 6 h; AID 1662, 2009;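 active = mean replicate score, as percent of positive control median, at least 50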;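 note: strain carries kanamycin resistance gene driven by streptokinase promoter and grows in 40 µg/ml kanamycin; loss of luminescence reflects streptokinase promoter inhibition or plain growth inhibition; 0% = median of DMSO wells and 100% = positive control at its reference dose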
CSC inhib = cancer stem cell viability inhibitors, primary screen, luminescence; cancer stem cell-like cells viability; inhibition, % at 7.5 µM; 1.1% of 300,000 active; AID 2717, 2010; in the data active = inhibition above about 75%; tested in HMLE shEcad cells
Numbers without * were called inactive; x = not tested or not shown; + = active, no number.

SMILES	PP5 primary	PP1 counter	Beta cell apopt	SKKanGAS inh	CSC inhib
CCCCc1ccc(NC(=O)CSCc2cc(=O)[nH][nH]2)cc1	0	16*	-2	5	17
O=[N+]([O-])c1cc(C(F)(F)F)ccc1NCCc1c[nH]c2ccccc12	3	0	2	23	99*
C/C(=N\Nc1cccc(Cl)c1)C1(C)N(O)C(C)(C)C(c2ccco2)=[N+]1[O-] (stereo not given)	1	-3	7	4	84*
O=C(Nc1ncc(Cc2ccc(SC(F)F)cc2)s1)c1ccc(OC(F)F)cc1	3	3	16	0	75*
Cc1cc(C)c2c(N)c(C(=O)Nc3cccc(C)c3C)sc2n1	0	-1	2	3	29
O=C(OCn1ncc(Cl)c(Cl)c1=O)c1ccccc1Cl	2	3	101*	13	-50
CN(C)CCCNc1c2ccccc2nc2ccccc12	0	2	109*	0	131*
Cc1cccc(C)c1NC(=O)CNC(=O)CCCc1c[nH]c2ccccc12	-1	-1	3	-7	23
C=C(C)CNC(=S)NNC(=O)c1ccc(Br)cc1	2	-2	0	-5	-14
CC(=O)N1CCOc2ccc(S(=O)(=O)N(C)c3cccc(C)c3)cc21	1	-2	-4	-6	-5
CC(=O)N1c2c(cc(Br)cc2S(=O)(=O)NCc2ccc(C)cc2)CC1C (stereo not given)	0	1	-2	13	-3
CC(C)(C)OC(=O)NCCCCCc1nnc(SCc2ccccc2)o1	3	-3	2	-1	-5
CCCCCCCCCC(=O)NNC(=O)c1c(O)c2ccccc2n(CCC)c1=O	-3	-2	6	101*	-8
Cc1cc2oc(=O)cc(CN(C)Cc3ccccc3Cl)c2cc1C	0	2	-4	62*	17
CCCOc1ccc(C(=O)NNC(=S)NC(C)=O)cc1	-1	1	34	93*	10
COc1ccccc1NC(=S)NC1CCCCC1	-4	-5	-4	4	-15
CS(=O)(=O)N(CC(=O)NCc1ccco1)c1ccc(OCc2ccccc2)cc1	3	-2	-3	1	-4
Cc1ccc2nc(C)c(CN3CCN(c4ccc([N+](=O)[O-])cc4Cl)CC3)n2c1	2	-2	104*	7	2
CCCC(=O)NC(c1ccco1)c1c(O)ccc2ccccc12 (stereo not given)	-1	-3	-2	-9	x
CCOc1c(OC(C)=O)ccc(/C=C/c2ccc3cccc(OC)c3n2)c1[N+](=O)[O-]	8	0	-10	3	43
Fc1ccc2c(c1)C1C=CCC1C(c1cc3c(cc1Br)OCO3)N2 (stereo not given)	3	1	2	73*	7
CC/C(=N/N=C(\CC)c1ccccc1)c1ccccc1	-1	-2	-5	-1	-13
Cc1ccc(Cl)cc1NC(=O)c1ccc(Cn2cc(Cl)cn2)cc1	4	-1	3	3	100*
CN1CCN(c2nc(-c3cccnc3)nc3ccccc23)CC1	1	0	2	-2	-4
S=c1[nH]nc(-c2ccccn2)n1/N=C/c1ccc(Cl)c(Cl)c1	2	2	-1	-3	-7
SMILES	PP5 primary	PP1 counter	Beta cell apopt	SKKanGAS inh	CSC inhib
C/C(=N\Nc1ccc2nncn2n1)c1ccccn1	-3	-1	80*	42	98*
C=Cn1ccnc1P(=S)(c1ccc2c(c1)c1ccccc1n2CC)c1nccn1C=C	3	0	15	-1	106*
CC(=O)Nc1ccc(C(=O)N/N=C(\C)CC(=O)Nc2ccc(OCc3ccccc3)cc2)cc1	3	12	1	-9	6
Cc1ccc(C(=O)ON=C2CCN(c3ccc([N+](=O)[O-])cc3)CC2)cc1	3	16*	10	-6	6
Cc1csc2ncnc(NC3CCN(Cc4ccccc4)CC3)c12	-1	-1	107*	-2	-4
O=C(Nc1cccc(S(=O)(=O)N2CCOCC2)c1)c1cnn2c(C(F)F)cc(-c3ccccc3)nc12	0	1	21	21	11
CCN(CC)C(=O)COc1ccc(/C=C(\C#N)S(=O)(=O)c2ccccc2)cc1OC	-3	-5	-2	-4	-9
CCOc1cc(/C=N/Nc2nc(-c3cccs3)c(NC(C)=O)s2)ccc1O	0	-4	-1	24	-4
CN(CC(=O)OCC(N)=O)S(=O)(=O)c1ccc(Cl)cc1	-1	-3	x	14	9
O=C(CSc1ncnc2nc[nH]c12)Nc1nnc(SCc2ccc(Cl)c(Cl)c2)s1	-2	1	-7	44	93*
CCc1c(C)nc2cc(-c3ccc(OC)c(OC)c3)nn2c1N1CCC(C)CC1	3	-6	6	57*	11
O=C(CCCCCNC(=O)c1ccccc1)N=Nc1c(O)[nH]c2c(Br)cc(Br)cc12	3	-4	0	59*	18
CC1(C)CC(n2c(NCCO)nc3c(c2=O)C2(CCCC2)Cc2ccccc2-3)CCO1 (stereo not given)	3	1	x	4	x
CCOC(=O)c1ccc(NC(=O)c2nc(S(=O)(=O)Cc3ccccc3)ncc2Cl)cc1	3	-1	78*	82*	103*
CCOc1cc(/C=C2\COc3ccccc3C2=O)cc(Br)c1OCC(=O)N(C)C	-6	1	100*	-1	61
CCN(CC)C(=O)C1CCCN(C(=S)Nc2cccc3ccccc23)C1 (stereo not given)	4	-1	85*	0	16
CCCCCCCCC(=O)NNC(=O)c1c(O)c2ccccc2n(CCC)c1=O	0	-1	-1	117*	-6
Cc1ccc(S(=O)(=O)N2CCN(C(=O)CC(C)n3nc(C)c(Cl)c3C)CC2)cc1 (stereo not given)	3	1	-6	-2	-10
CC1CCCN(C(=S)SCC(=O)c2cc(Br)cc(Br)c2O)C1 (stereo not given)	-1	-2	-2	56*	28
Cc1cc(N/N=C/c2ccc(O)cc2O)nc(-n2nc(C)cc2C)n1	6	16*	99*	-7	29
CC12CCC(CC1)C(C)(C)O2	0	-7	-2	100*	-1
CCc1ccc(NSc2ccccc2[N+](=O)[O-])cc1	5	0	11	76*	70
CCOC(=O)c1c(CSc2ccc(C)cc2)n(C)c2cc(Br)c(O)c(CN(C)C)c12	2	10	3	16	97*
CCOc1ccc(C(=O)COC(=O)c2nc3nccc(C)n3n2)cc1	1	0	1	x	x
COc1cccc(-c2sc3ccccc3c2-c2ccc(OCCN(C)C)cc2)c1	x	x	20	x	104*
